The panel holds about 79,000 compounds, 15% with a hit somewhere; the sample as a whole holds those more often. Active and inactive are the calls of the source. No stated cut-off is given here; in the data, active means growth inhibition above about 70%; inactive means the rest.
Columns and labels:
[1] = NCI Yeast Anticancer Drug Screen. Data for the rad52 strain (AID 147);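 further: 0% = growth of vehicle-treated control cultures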; conditions: S. cerevisiae rad52 mutant growth inhibition, active compounds read high
In short: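 Measured: yeast growth inhibition. System: strain with a defined DNA damage repair alteration. Reference: vehicle-treated control cultures.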

[2] = NCI Yeast Anticancer Drug Screen. Data for the wt1 strain (AID 149);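 further: 0% = growth of vehicle-treated wt1 cultures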; conditions: S. cerevisiae wt1 strain (SPY 50644) growth inhibition, active compounds read high
In short: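 Each compound is tested on wt1 yeast and the loss of growth versus vehicle gives the inhibition value.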

[3] = NCI Yeast Anticancer Drug Screen. Data for the rad50EPP+ strain (AID 151);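 further: 0% = growth of vehicle-treated control cultures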; conditions: S. cerevisiae rad50 mutant strain, active compounds read high
In short: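 One strain with a rad50 alteration (rad50EPP+) was compound-treated, its growth then compared to that of vehicle controls.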

[4] = NCI Yeast Anticancer Drug Screen. Data for the rad50 strain (AID 155);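 further: 0% = growth of vehicle-only cultures of the same strain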; conditions: S. cerevisiae rad50 strain growth inhibition, active compounds read high
In short: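 Vehicle-treated cultures provide the reference for the growth inhibition reported for compound-exposed, repair-deficient yeast.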

[5] = NCI Yeast Anticancer Drug Screen. Data for the mec2-1 strain (AID 157); conditions: S. cerevisiae mec2-1 strain, active compounds read high
In short: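 Test agents were screened against the mec2-1 yeast strain, with defined DNA repair or cell cycle alteration. Growth was scored as inhibition against vehicle-only controls.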

[6] = NCI Yeast Anticancer Drug Screen. Data for the rad14 strain (AID 159);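 further: 0% = growth of vehicle-treated control cultures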; conditions: S. cerevisiae rad14 strain growth inhibition, active compounds read high
In short: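 Inhibition of growth is reported for a repair-deficient yeast mutant following compound treatment, calculated relative to cultures that received vehicle.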

[7] = NCI Yeast Anticancer Drug Screen. Data for the sgs1 mgt1 strain (AID 161);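 further: 0% = growth of cultures given vehicle only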; conditions: S. cerevisiae sgs1 mgt1 strain, active compounds read high
In short: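 Read-out: growth inhibition vs vehicle controls. Cells: mutant yeast strain deficient in DNA damage repair.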

[8] = NCI Yeast Anticancer Drug Screen. Data for the CLN2oe strain (AID 163);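 further: 0% = growth of vehicle-only control cultures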; conditions: S. cerevisiae CLN2oe strain, active compounds read high
In short: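 Here, growth inhibition in a cell-cycle-altered yeast strain after compound exposure was quantified against vehicle control growth.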

[9] = NCI Yeast Anticancer Drug Screen. Data for the cln2 rad14 strain (AID 165);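 further: 0% = growth equal to vehicle treated cultures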; conditions: S. cerevisiae cln2 rad14 strain, active compounds read high
In short: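 Growth of compound-exposed yeast (cln2 rad14 genotype) measured and expressed as inhibition relative to vehicle.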

[10] = NCI Yeast Anticancer Drug Screen. Data for the bub3 strain (AID 167); conditions: S. cerevisiae bub3 mutant strain, active compounds read high
In short: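 Mutant yeast screening strain plus compound; vehicle-treated cultures serve as the 0% inhibition reference.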

[11] = NCI Yeast Anticancer Drug Screen. Data for the wt2 strain (AID 169); conditions: S. cerevisiae wt2 strain growth inhibition, active compounds read high
In short: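 Genetically defined yeast strains from a DNA-repair/cell-cycle panel were used. Compound-exposed yeast growth was measured, and the inhibition was calculated relative to vehicle treatment.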

[12] = NCI Yeast Anticancer Drug Screen. Data for the mlh1 strain (AID 171);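 further: 0% = growth of vehicle-treated control cultures of the same strain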; conditions: S. cerevisiae mlh1 strain growth inhibition, active compounds read high
In short: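 Here the genetically defined yeast mutant is grown with each compound, and the extent to which its growth falls below that of vehicle-exposed cells is reported.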

[13] = NCI Yeast Anticancer Drug Screen. Data for the sgs1 strain (AID 173);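 further: 0% = growth of vehicle-only control cultures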; conditions: S. cerevisiae sgs1 mutant, active compounds read high
In short: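 Relative growth inhibition, referenced to vehicle, was determined in a yeast strain with a defined alteration affecting DNA damage repair or cell cycle control after compound exposure.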

[14] = NCI Yeast Anticancer Drug Screen. Data for the mlh1 rad18 strain (AID 175); conditions: S. cerevisiae mlh1 rad18 strain growth inhibition, active compounds read high
In short: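 In this whole-cell yeast screen, a strain with altered DNA damage repair is challenged with compound, and its growth is measured against matched vehicle-treated controls.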

[15] = NCI Yeast Anticancer Drug Screen. Data for the rad18 strain (AID 177); conditions: S. cerevisiae rad18 mutant growth inhibition, active compounds read high
In short: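 Screen uses a yeast strain with a defined lesion in DNA damage repair; compound effect is read as loss of growth compared to untreated vehicle cultures.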

[16] = at 5.0 µM (retest, dose inferred, filed as 0.5)
[17] = at 50.0 µM (retest, dose inferred, filed as 5.0)

Measured: growth inhibition

CCC(c1ccc(O)cc1)C(CC)c1ccc(OCCN)cc1 (stereo not drawn)
active: [1]; at 100.0 µM 88% | [4]; at 100.0 µM 88% | [6]; at 100.0 µM 98% | [7]; [17] 76% | [8]; at 100.0 µM 83% | [10]; at 100.0 µM 72% | [11]; at 100.0 µM 92% | [12]; at 100.0 µM 91% | [13]; at 100.0 µM 94% | [14]; [17] 87% | [15]; at 100.0 µM 91%
inactive: [1]; at 1.2 µM -5% | [1]; at 3.7 µM 0% | [1]; at 11.0 µM 0% | [1]; at 33.0 µM 11% | [2]; at 1.2 µM -4% | [2]; at 3.7 µM -4% | [2]; at 11.0 µM -8% | [2]; at 33.0 µM -8% | [2]; at 100.0 µM 27% | [3]; at 1.2 µM -3% | [3]; at 3.7 µM 1% | [3]; at 11.0 µM 12% | [3]; at 33.0 µM 1% | [3]; at 100.0 µM 10% | [4]; at 1.2 µM 0% | [4]; at 3.7 µM -1% | [4]; [16] 18% | [4]; at 11.0 µM 3% | [4]; at 33.0 µM 27% | [4]; [17] 69% | [4]; at 50.0 µM 27.9% | [5]; at 1.2 µM -3% | [5]; at 3.7 µM -3% | [5]; [16] -4% | [5]; at 11.0 µM -7% | [5]; at 33.0 µM -4% | [5]; [17] 8% | [5]; at 50.0 µM 6.25% | [5]; at 100.0 µM 64% | [6]; at 1.2 µM -3% | [6]; at 3.7 µM 1% | [6]; at 11.0 µM 3% | [6]; at 33.0 µM 17% | [7]; [16] 0% | [7]; at 50.0 µM 60.1% | [8]; at 1.2 µM -1% | [8]; at 3.7 µM -4% | [8]; at 11.0 µM 5% | [8]; at 33.0 µM 19% | [9]; [16] -2% | [9]; [17] 25% | [9]; at 50.0 µM -1.25% | [10]; at 1.2 µM -2% | [10]; at 3.7 µM -3% | [10]; [16] -19% | [10]; at 11.0 µM -7% | [10]; at 33.0 µM -1% | [10]; [17] 62% | [10]; at 50.0 µM 45.1% | [11]; at 1.2 µM -2% | [11]; at 3.7 µM -9% | [11]; at 11.0 µM 6% | [11]; at 33.0 µM 8% | [12]; at 1.2 µM -3% | [12]; at 3.7 µM -4% | [12]; at 11.0 µM -5% | [12]; at 33.0 µM 12% | [13]; at 1.2 µM -23% | [13]; at 3.7 µM -46% | [13]; at 11.0 µM -18% | [13]; at 33.0 µM 15% | [14]; [16] 12% | [14]; at 50.0 µM 14.6% | [15]; at 1.2 µM -7% | [15]; at 3.7 µM -6% | [15]; at 11.0 µM -6% | [15]; at 33.0 µM 0%
